Experimental data: PubChem BioAssay (EPA / NIEHS)
Records with an inconclusive call do not appear. Calls of active or inactive are those of the source. The calls were made as follows: active = hit-call score of the fitted dose curve at least 0.9, where 1 is the maximum; inconclusive = response in the unintended direction; inactive = score below 0.9.

experiment: Tanguay_ZF_120hpf_PFIN_legacy: (Legacy) Oregon State University Tanguay Lab 120 Hour Post-fertilization zebrafish Assay for Pectoral Fin Malformation (AID 2283648);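 also: each larva judged yes or no for fin defect by brightfield with dead larvae skipped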
Procedure: Tanguay_ZF_120hpf_legacy is a whole embryo, multiplexed endpoint assay using zebrafish larvae exposed for 120 hours post fertilization on a 96-well plate.Tanguay_ZF_120hpf_PFIN_legacy is one of one assay component(s) measured or calculated from the Tanguay_ZF_120hpf_legacy assay. It is designed to make measurements of zebrafish development as detected with brightfield microscopy of developing zebrafish embryos.Data from the assay component Tanguay_ZF_120hpf_PFIN_legacy was analyzed into 1 assay endpoints. This assay endpoint, Tanguay_ZF_120hpf_PFIN_legacy, was analyzed in the positive analysis fitting direction relative to DMSO as the negative control and baseline of activity. Using a type of morphology reporter, gain-of-signal activity can be used to understand changes in developmentals as they relate to the whole embryo. To generalize the intended target to other relatable targets, this assay endpoint is annotated to the zebrafish development intended target family, where the subfamily is pectoral fin morphogenesis.
Zebrafish husbandry: Tropical 5D wild-type adult zebrafish were housed in at an approximate density of 1000 per 100 gallon tank at the Sinnhuber Aquatic Research Laboratory, Oregon State University, Corvallis, OR. Each tank was kept at standard laboratory conditions of 28C on a 14-h light/10-h dark photoperiod in fish water consisting of reverse osmosis water supplemented with a commercially available salt (Instant Ocean). Spawning funnels were placed into the tanks the night prior, and embryos were collected and staged. To increase bioavailability, the chorion was enzymatically removed using pronase (63.6mg/ml, >/= 3.5U/mg, Sigma-Aldrich: P5147) at 4 hours post fertilization (hpf) using a custom automated dechorionator.Chemical exposures: Six hpf dechorionated embryos were placed 1 embryo per well in a 96-well plate prefilled with 90 ul of EM using automated embryo placement systems (AEPS). Ten microliters of each row of dilution plate 2 was added to 2 exposure plates. The final DMSO concentration used was 0.64% (vol/vol). Thirty-two embryos were also exposed to 5uM trimethyltin chloride (positive control). Plates were sealed to prevent evaporation and foil covered to reduce light exposure and kept in a 28C incubator. Embryos were statically exposed until 120 hpf. At 24 hpf, embryos were assessed for photomotor response using a custom photomotor response analysis tool (PRAT) and for developmental toxicity endpoints (MO24: mortality at 24 hpf, DP: developmental progression, SM: spontaneous movement, and NC: notochord distortion). At 120 hpf, locomotor activity was measured using Viewpoint Zebralab and assessed for 18 endpoints. Zebrafish acquisition and analysis program (ZAAP), a custom program designed to inventory, acquire, and manage zebrafish data, was used to collect developmental endpoints as either present or absent (i.e., binary responses were recorded). If mortality occurred for an embryo (at either 24 or 120 hpf), the non-mortality endpoints were not measured.

Compound | outcome | AC50
Cc1occc1C(=O)Nc1ccc(C(=O)N2CCC(F)(F)/C(=C\C(=O)N3CCC(N4CCCCC4)CC3)c3ccccc32)cc1 | inactive | –
CC1=CC(=O)/C(=C(/C)O)C(=O)O1 | inactive | –
O=C1c2ccccc2C(=O)N1CCc1noc(-c2ccc(CN3CCCCCC3)s2)n1 | inactive | –
CCCCOC(=O)c1ccc(O)cc1 | – | 46.5 µM (active)
Cc1cccc2ccccc12 | inactive | –
c1ccc2n[nH]nc2c1 | inactive | –
c1ccc(C[n+]2cccc3ccccc32)cc1 | inactive | –
COc1cc(C(=O)NC2CCN(C)CC2)ccc1Nc1ncc2c(n1)N(C1CCCC1)CC(F)(F)C(=O)N2C | inactive | –
CC(O)CC(C)(C)O (stereo not given) | inactive | –
CCCOC(=O)c1cc(O)c(O)c(O)c1 | inactive | –
CCCCCc1ccc(N)cc1 | inactive | –
CO[C@H]1/C=C/O[C@@]2(C)Oc3c(C)c(O)c4c(O)c(c(/C=N/N5CCN(C)CC5)c(O)c4c3C2=O)NC(=O)/C(C)=C\C=C\[C@H](C)[C@H](O)[C@@H](C)[C@@H](O)[C@@H](C)[C@H](OC(C)=O)[C@@H]1C | inactive | –
Cc1ncc(CO)c(CO)c1O | inactive | –
O=C(O)c1ccccc1C(=O)OCc1ccccc1 | inactive | –
C[C@]12CC[C@@H]3c4ccc(O)cc4CC[C@H]3[C@@H]1CCC2=O | inactive | –
O=C(Nc1ccc(Cl)cc1)Nc1ccc(Cl)c(Cl)c1 | inactive | –
Cc1c2ccccc2c(C)c2c1ccc1ccccc12 | inactive | –
CCCCCCCCOC(=O)c1cc(O)c(O)c(O)c1 | inactive | –
O=c1ccc2ccccc2o1 | inactive | –
OC12N=C(c3ccccc3)SC1Cc1cc(Cl)ccc12 (stereo not given) | inactive | –

Compound | outcome | AC50
COc1ccc2cc(S(=O)(=O)N[C@H](CC(=O)N[C@H](Cc3ccc(CN4[C@H](C)CCC[C@@H]4C)cc3)C(=O)N(C)C(C)C)c3ccc4c(c3)OCO4)ccc2c1 | inactive | –
COCC(C)OCC(C)OCC(C)O (stereo not given) | inactive | –
CC(C)(O)c1ccc(CNC(=O)c2cccnc2Oc2ccc3nonc3c2)cc1 | inactive | –
CCCCCCCCN(C)CCCCCCCC | inactive | –
CCN(Cc1cccnc1)C(=O)c1cccc(Cl)c1[C@]1(C)C(=O)N(Cc2ccc(OC)cc2OC)c2ccc(Cl)cc21 | inactive | –
CCCCCCCCCC(=O)O | inactive | –
CC(C)(C)c1csc(-c2cc3cc(OCc4ccccc4CC(=O)O)ccc3o2)n1 | inactive | –
CCCCCCCCCCCC[N+](C)(C)C | inactive | –
CCO[Si](CCCNC(N)=O)(OCC)OCC | inactive | –
CCCCOC(=O)CC(CC(=O)OCCCC)(OC(C)=O)C(=O)OCCCC | inactive | –
NC(=O)c1nc(-c2cccc(-c3cc(F)ccc3OCC(F)(F)C(F)(F)F)c2)n[nH]1 | – | 24.8 µM (active)
CC/C(=C(/CC)c1ccc(O)cc1)c1ccc(O)cc1 | inactive | –
O=C(O)Cn1c(=O)n(Cc2ccc(Br)cc2F)c(=O)c2ccc(Cl)cc21 | inactive | –
O=CCCCC=O | inactive | –
CC(C)(C)c1cc(/C=C2\SC(N)=NC2=O)cc(C(C)(C)C)c1O | inactive | –
O=c1c(-c2ccc(O)cc2)coc2cc(O)cc(O)c12 | inactive | –
CC[C@H](NC(=O)c1cc(F)ccc1NS(=O)(=O)c1cccc2cccnc12)c1ccccc1 | inactive | –
CC[C@@H]1C[C@H](N(Cc2cc(C(F)(F)F)cc(C(F)(F)F)c2)C(C)=O)c2cc(C(F)(F)F)ccc2N1C(=O)OC(C)C | inactive | –
CC1(C)NC(=O)N(c2ccc([N+](=O)[O-])c(C(F)(F)F)c2)C1=O | inactive | –
CCN(Cc1cccc(S(=O)(=O)O)c1)c1ccc(C(=C2C=CC(=[N+](CC)Cc3cccc(S(=O)(=O)O)c3)C=C2)c2ccccc2S(=O)(=O)[O-])cc1 | inactive | –
